In PubChem BioAssay AID1159580 (chemical genetic matrix, 2015):
Out of some 5,500 compounds screened, about 2,000 (36%) were called active. About 18% were inconclusive and are not listed. Cut-off read from the data, not from the text of the source: active = normalized growth mostly below about 0.91 (no sharp cut-off); inconclusive = no clear call, values can overlap the other calls; inactive = mostly above about 0.92. Some of the results follow.

Test: chemical genetic growth profiling, strain panel (AID 1159580);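 note: tested at 20 µM; growth read once vehicle control cultures reached saturation at 30 °C; 1 = growth at the plate median or of vehicle wells; lower values mean less growth of the strain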
Details: growth OD
[1] = S. cerevisiae deletion strains, locus YDL101C, strain DUN1, active compounds read low
[2] = S. cerevisiae deletion strains, locus YHR030C, strain SLT2, active compounds read low
[3] = S. cerevisiae deletion strains, locus YAL013W, strain DEP1, active compounds read low
[4] = S. cerevisiae deletion strains, locus YBR229C, strain ROT2, active compounds read low
[5] = S. cerevisiae deletion strains, locus YDL134C, strain PPH21, active compounds read low
[6] = S. cerevisiae deletion strains, locus YDR150W, strain NUM1, active compounds read low
[7] = S. cerevisiae deletion strains, locus YEL061C, strain CIN8, active compounds read low
[8] = S. cerevisiae deletion strains, locus YGR078C, strain PAC10, active compounds read low
[9] = S. cerevisiae deletion strains, locus YHR087W, strain rtc3, active compounds read low
[10] = S. cerevisiae deletion strains, locus YJR043C, strain POL32, active compounds read low
[11] = S. cerevisiae deletion strains, locus YJR075W, strain HOC1, active compounds read low
[12] = S. cerevisiae deletion strains, locus YKL190W, strain CNB1, active compounds read low
[13] = S. cerevisiae deletion strains, locus YLR039C, strain RIC1, active compounds read low
[14] = S. cerevisiae deletion strains, locus YLR058C, strain SHM2 (second series), active compounds read low
[15] = S. cerevisiae deletion strains, locus YLR085C, strain ARP6, active compounds read low
[16] = S. cerevisiae deletion strains, locus YLR262C, strain YPT6, active compounds read low
[17] = S. cerevisiae deletion strains, locus YML094W, strain GIM5, active compounds read low
[18] = S. cerevisiae deletion strains, locus YMR219W, strain ESC1, active compounds read low
[19] = S. cerevisiae deletion strains, locus YMR263W, strain SAP30, active compounds read low
[20] = S. cerevisiae deletion strains, locus YNL153C, strain GIM3, active compounds read low
[21] = S. cerevisiae deletion strains, locus YNL298W, strain CLA4 (second series), active compounds read low
[22] = S. cerevisiae deletion strains, locus YNL322C, strain KRE1, active compounds read low
[23] = S. cerevisiae deletion strains, locus YNR030W, strain Alg12, active compounds read low
[24] = S. cerevisiae deletion strains, locus YOL006C, strain TOP1, active compounds read low
[25] = S. cerevisiae deletion strains, locus YPL055C, strain LGE1, active compounds read low
[26] = S. cerevisiae deletion strains, locus YPL241C, strain CIN2, active compounds read low
[27] = S. cerevisiae deletion strains, locus YPR135W, strain CTF4, active compounds read low
[28] = S. cerevisiae strains, strain wild type, active compounds read low
[29] = S. cerevisiae deletion strains, locus YCL061C, strain MRC1, active compounds read low

Measured: normalized growth

Cc1c(S(=O)(=O)Nc2cccc([N+](=O)[O-])c2)sc2ccc(Cl)cc12
inactive: S. cerevisiae deletion strains, locus YAR019C, strain CDC15, active compounds read low 0.965 | S. cerevisiae deletion strains, locus YBL105C, strain PKC1, active compounds read low 0.973 | S. cerevisiae deletion strains, locus YBR135W, strain CKS1, active compounds read low 0.968 | S. cerevisiae deletion strains, locus YBR136W, strain MEC1, active compounds read low 0.973 | S. cerevisiae deletion strains, locus YBR160W, strain CDC28, active compounds read low 0.967 | S. cerevisiae deletion strains, locus YDL017W, strain CDC7, active compounds read low 0.972 | S. cerevisiae deletion strains, locus YDL028C, strain MPS1, active compounds read low 0.979 | [1] 0.963 | S. cerevisiae deletion strains, locus YDL108W, strain KIN28, active compounds read low 0.981 | S. cerevisiae deletion strains, locus YDL132W, strain cdc53, active compounds read low 0.955 | S. cerevisiae deletion strains, locus YDL214C, strain PRR2, active compounds read low 0.991 | S. cerevisiae deletion strains, locus YDR052C, strain DBF4, active compounds read low 0.958 | S. cerevisiae deletion strains, locus YDR054C, strain cdc34, active compounds read low 0.969 | S. cerevisiae deletion strains, locus YDR226W, strain ADK1, active compounds read low 0.966 | S. cerevisiae deletion strains, locus YDR477W, strain SNF1, active compounds read low 0.979 | S. cerevisiae deletion strains, locus YER123W, strain YCK3, active compounds read low 1.01 | S. cerevisiae deletion strains, locus YER133W, strain GLC7, active compounds read low 0.982 | S. cerevisiae deletion strains, locus YFL009W, strain cdc4, active compounds read low 0.97 | S. cerevisiae deletion strains, locus YFL029C, strain CAK1, active compounds read low 0.97 | S. cerevisiae deletion strains, locus YFR003C, strain YPI1, active compounds read low 0.98 | S. cerevisiae deletion strains, locus YFR019W, strain FAB1, active compounds read low 0.975 | S. cerevisiae deletion strains, locus YFR028C, strain CDC14, active compounds read low 0.973 | S. cerevisiae deletion strains, locus YGR040W, strain KSS1, active compounds read low 0.96 | S. cerevisiae deletion strains, locus YGR052W, strain FMP48, active compounds read low 1.09 | S. cerevisiae deletion strains, locus YGR092W, strain DBF2, active compounds read low 0.932 | S. cerevisiae deletion strains, locus YHR079C, strain IRE1, active compounds read low 0.913 | S. cerevisiae deletion strains, locus YHR082C, strain KSP1, active compounds read low 1.01 | S. cerevisiae deletion strains, locus YHR205W, strain SCH9, active compounds read low 0.986 | S. cerevisiae deletion strains, locus YIL147C, strain SLN1, active compounds read low 0.976 | S. cerevisiae deletion strains, locus YJL095W, strain BCK1, active compounds read low 0.979 | S. cerevisiae deletion strains, locus YJL128C, strain PBS2, active compounds read low 0.963 | S. cerevisiae deletion strains, locus YJL157C, strain FAR1, active compounds read low 1.01 | S. cerevisiae deletion strains, locus YJR016C, strain ILV3, active compounds read low 0.969 | S. cerevisiae deletion strains, locus YJR066W, strain TOR1 (second series), active compounds read low 0.999 | S. cerevisiae deletion strains, locus YJR066W, strain TOR1, active compounds read low 1.03 | S. cerevisiae deletion strains, locus YKL048C, strain ELM1, active compounds read low 0.967 | S. cerevisiae deletion strains, locus YKL067W, strain YNK1, active compounds read low 0.99 | S. cerevisiae deletion strains, locus YKL101W, strain HSL1, active compounds read low 0.981 | S. cerevisiae deletion strains, locus YKL193C, strain SDS22, active compounds read low 0.971 | S. cerevisiae deletion strains, locus YKL203C, strain TOR2, active compounds read low 1 | S. cerevisiae deletion strains, locus YLR113W, strain HOG1, active compounds read low 0.878 | S. cerevisiae deletion strains, locus YLR133W, strain CKI1, active compounds read low 0.989 | S. cerevisiae deletion strains, locus YLR403W, strain SFP1, active compounds read low 0.954 | S. cerevisiae deletion strains, locus YML070W, strain DAK1, active compounds read low 0.974 | S. cerevisiae deletion strains, locus YMR001C, strain CDC5, active compounds read low 0.974 | S. cerevisiae deletion strains, locus YMR205C, strain PFK2 (second series), active compounds read low 0.992 | S. cerevisiae deletion strains, locus YMR277W, strain FCP1, active compounds read low 0.989 | S. cerevisiae deletion strains, locus YNL006W, strain LST8, active compounds read low 0.966 | S. cerevisiae deletion strains, locus YNL020C, strain ARK1, active compounds read low 0.972 | S. cerevisiae deletion strains, locus YNL161W, strain CBK1, active compounds read low 0.971 | S. cerevisiae deletion strains, locus YNL183C, strain NPR1, active compounds read low 0.926 | S. cerevisiae deletion strains, locus YNL207W, strain RIO2, active compounds read low 0.983 | S. cerevisiae deletion strains, locus YNL222W, strain SSU72, active compounds read low 0.966 | S. cerevisiae deletion strains, locus YNL307C, strain MCK1 (second series), active compounds read low 0.988 | S. cerevisiae deletion strains, locus YOL078W, strain AVO1, active compounds read low 0.975 | S. cerevisiae deletion strains, locus YOL136C, strain PFK27, active compounds read low 0.968 | S. cerevisiae deletion strains, locus YOR061W, strain CKA2, active compounds read low 0.966 | S. cerevisiae deletion strains, locus YOR119C, strain RIO1, active compounds read low 1.08 | S. cerevisiae deletion strains, locus YOR231W, strain MKK1, active compounds read low 0.955 | S. cerevisiae deletion strains, locus YOR329C, strain SCD5, active compounds read low 0.971 | S. cerevisiae deletion strains, locus YPL031C, strain PHO85, active compounds read low 0.985 | S. cerevisiae deletion strains, locus YPL153C, strain RAD53, active compounds read low 0.962 | S. cerevisiae deletion strains, locus YPL204W, strain HRR25, active compounds read low 0.964 | S. cerevisiae deletion strains, locus YPL209C, strain IPL1, active compounds read low 0.973 | S. cerevisiae deletion strains, locus YPL256C, strain CLN2, active compounds read low 0.926 | S. cerevisiae deletion strains, locus YPR025C, strain CCL1, active compounds read low 0.97 | S. cerevisiae deletion strains, locus YPR106W, strain ISR1, active compounds read low 0.971 | S. cerevisiae deletion strains, locus YPR111W, strain DBF20, active compounds read low 0.965 | S. cerevisiae deletion strains, strain NNK1, active compounds read low 0.951 | S. cerevisiae deletion strains, strain TSCII, active compounds read low 0.964
active: [2] 0.752

FC(F)(F)Oc1ccccc1-c1nnc(-c2ccc(Cl)cc2)o1
active: [2] 0.442 | [11] 0.87 | [12] 0.9 | [15] 0.68 | [23] 0.837 | [26] 0.852
inactive: [3] 0.946 | [4] 0.968 | [1] 0.971 | [5] 0.963 | [6] 0.912 | [7] 0.931 | [8] 0.934 | [9] 0.924 | S. cerevisiae deletion strains, locus YJL187C, strain SWE1, active compounds read low 0.957 | [10] 0.975 | [13] 0.874 | [14] 0.95 | [16] 0.963 | [17] 0.878 | [18] 0.966 | [19] 0.948 | [20] 0.976 | [21] 0.872 | [22] 0.944 | [24] 0.767 | [25] 0.851 | [27] 0.73 | [28] 0.94

Cc1nn(-c2ccccc2)nc1-c1nnc(-c2ccc(Cl)cc2)o1
inactive: [3] 1.02 | [4] 1.01 | [29] 0.986 | [1] 0.995 | [5] 1 | [6] 1 | [7] 1.01 | [8] 0.993 | S. cerevisiae deletion strains, locus YGR229C, strain SMI1, active compounds read low 1.01 | [2] 1.03 | [9] 1.04 | [10] 1.02 | [11] 1 | [12] 1.01 | [13] 1.04 | [14] 1.02 | [15] 1.03 | [16] 1.03 | [17] 1.04 | [18] 0.998 | [19] 1.05 | S. cerevisiae deletion strains, locus YMR307W, strain GAS1, active compounds read low 1.07 | [20] 1 | [21] 1.01 | [22] 0.988 | [23] 1.03 | [25] 1.01 | [26] 1 | [27] 0.98 | [28] 1.01

O=S(=O)(NCc1ccc2c(c1)OCO2)c1ccc(F)c(Cl)c1
active: [13] 0.757 | [16] 0.683
inactive: [3] 0.98 | [4] 0.94 | [29] 0.977 | [1] 0.925 | [6] 0.913 | [7] 0.965 | [8] 0.96 | [2] 0.779 | [9] 0.948 | [10] 0.968 | [11] 0.937 | [14] 0.951 | [15] 0.991 | [17] 1 | [18] 0.962 | [19] 0.965 | S. cerevisiae deletion strains, locus YNL128W, strain TEP1, active compounds read low 0.957 | [20] 0.971 | [21] 0.943 | [22] 0.967 | [23] 0.954 | [24] 0.843 | [25] 0.995 | [26] 0.998 | [27] 0.784
